In PubChem BioAssay (NCATS):
“And” between values parts separate entries of the source, which are not always exact repeats. Equal entries are not always repeated. Results filed as inconclusive are left out. The source made the active and inactive calls. Unless noted, the call rests on the fitted dose curve.

Experiments:
[1] = biological target: Bile acid receptor (Homo sapiens) (UniProt Q96RI1); test: qHTS assay for small molecule antagonists of farnesoid X receptor signaling (AID 588526); further: on the % scale 0 is the no-effect control and ±100 the full control effect
Method in brief: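 Beta-lactamase reporter antagonist mode: HEK293T FXR-UAS-bla cells, titrated compound, CDCA stimulation, 16 h 37 C, CCF4 dye 2 h RT. Data normalized to CDCA 50 uM and DMSO; Hill-fit IC50.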

[2] = biological target: Glucocorticoid receptor (Homo sapiens) (UniProt P04150); test: qHTS assay for small molecule agonists of glucocorticoid receptor signaling (AID 588532; active means well fitted curve in the direction sought with a large enough effect in the signal ratio, with a control signal flat; the % refers to the signal ratio;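 further: 100% = dexamethasone at 0.1 µM and 0% = DMSO only wells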); conditions: HeLa MMTV-bla, beta-lactamase ratio, agonist, 18 h; active compounds read high; percent of dexamethasone control, DMSO zero
Method in brief: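 Agonist-mode qHTS: GRE-driven beta-lactamase in HeLa cells exposed 18 h to titrated compounds (up to 92 uM), then CCF4 ratio read after 2 h at RT; Hill-fitted EC50, efficacy relative to 0.1 uM dexamethasone.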

[3] = biological target: Glucocorticoid receptor (Homo sapiens) (UniProt P04150); test: qHTS assay for small molecule antagonists of glucocorticoid receptor signaling (AID 588533; active means well fitted inhibition curve with a large enough effect in the signal ratio, with a control signal flat, not every such curve was filed as active; the % refers to the signal ratio;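 further: cells stimulated with 2 nM dexamethasone as agonist; on the % scale 0 is the no-effect control and ±100 the full control effect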)
Method in brief: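 Antagonist-mode qHTS: compound titrations added to GRE-bla HeLa cells, then dexamethasone 2 nM final; 18 h, 37 C. CCF4 FRET fluorescence normalized to dexamethasone and DMSO; IC50 from Hill fit.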

[4] = biological target: Peroxisome proliferator-activated receptor delta (Homo sapiens) (UniProt Q03181); test: qHTS assay for small molecule antagonists of peroxisome proliferator-activated receptor delta signaling (AID 588535; active means well fitted inhibition curve with a large enough effect in the signal ratio, with a control signal flat, not every such curve was filed as active; the % refers to the signal ratio)
Method in brief: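 Antagonist-mode qHTS using GeneBLAzer PPAR-delta-UAS-bla HEK293T cells; compound exposure 18 hrs at 37 C over a titration. Ratiometric CCF4 fluorescence at 460/530 nm; concentration-response points fitted to the Hill equation.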

[5] = qHTS assay for small molecule activators of the p53 signaling pathway (AID 651743; active means well fitted activation curve with a large enough effect in the signal ratio, not every such curve was filed as active; the % refers to the signal ratio; further: series mostly up to about 92 µM; % of control where 0% means no effect); conditions: HCT-116 p53RE-bla, beta-lactamase FRET ratio, 16 h; activation: active compounds read high
Method in brief: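 A beta-lactamase reporter under p53 response element control, stably carried by HCT-116 cells, reported pathway activation. Test compounds were applied for 16 hours at 37 C, and fluorescence was measured 2 hours after adding the B/G FRET substrate.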

[6] = biological target: Peroxisome proliferator-activated receptor gamma (Homo sapiens) (UniProt P37231); test: qHTS assay for small molecule agonists of peroxisome proliferator-activated receptor gamma signaling (AID 588536; active means well fitted curve in the direction sought with a large enough effect in the signal ratio, with a control signal flat, not every such curve was filed as active; the % refers to the signal ratio;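 further: 0% = DMSO basal wells and 100% = rosiglitazone at 2 µM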)
Method in brief: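 Cells were plated and held 6–6.5 h at 37 C, then compounds were added as a titration series. After a further 16 h, CCF4 dye was loaded for 2 h at room temperature and emission at 460/530 nm recorded.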

[7] = biological target: Peroxisome proliferator-activated receptor gamma (Homo sapiens) (UniProt P37231); test: qHTS assay for small molecule antagonists of peroxisome proliferator-activated receptor gamma signaling (AID 588537; active means well fitted inhibition curve with a large enough effect in the signal ratio, with a control signal flat, not every such curve was filed as active; the % refers to the signal ratio;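 further: reporter cells co-stimulated with 50 nM rosiglitazone agonist during compound treatment; % of control where 0% means no effect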)
Method in brief: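 Cell-based beta-lactamase assay; GW9662 served as the antagonist control. Stimulation used rosiglitazone, final 50 nM, 16 h, 37 C.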

[8] = qHTS assay for small molecule agonists of the antioxidant response element (ARE) signaling pathway (AID 651741; active means well fitted activation curve with a large enough effect in the signal ratio; the % refers to the signal ratio; further: % of control where 0% means no effect)
Method in brief: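 Agonist activity is measured as ARE-driven beta-lactamase expression in a stable HepG2 reporter line, using 16 h compound treatment at 37 C and a FRET substrate fluorescence readout after 2 h.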

[9] = biological target: Androgen receptor (Homo sapiens) (UniProt P10275); test: qHTS assay for small molecule antagonists of androgen receptor signaling (AID 588516; active means well fitted curve in the direction sought with a large enough effect in the signal ratio, with a control signal flat, not every such curve was filed as active; the % refers to the signal ratio; further: on the % scale 0 is the no-effect control and ±100 the full control effect)
Method in brief: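 Antagonist mode: inhibition of R1881-stimulated (10 nM final) bla reporter in GeneBLAzer AR HEK 293 cells, 16 h at 37C, compounds titrated. IC50 and efficacy from Hill-equation fits of 405/460–530 nm FRET ratios.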

[10] = biological target: Androgen receptor (Homo sapiens) (UniProt P10275); test: qHTS assay for small molecule agonists of androgen receptor signaling (AID 588515; active means well fitted curve in the direction sought with a large enough effect in the signal ratio, with a control signal flat; the % refers to the signal ratio; further: on the % scale 0 is the no-effect control and ±100 the full control effect); conditions: AR-UAS-bla HEK293, beta-lactamase ratio, agonist 16 h; activation: active compounds read high
Method in brief: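 Stimulation of an AR-responsive β-lactamase reporter in GripTite HEK293 cells was measured after 16 h compound exposure at 37 °C, via CCF4 fluorescence after 2 h RT. EC50 from Hill fits, normalized to R1881 at 30 nM.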

Androgen receptor (Homo sapiens), sequence (P10275 whole entry, looked up): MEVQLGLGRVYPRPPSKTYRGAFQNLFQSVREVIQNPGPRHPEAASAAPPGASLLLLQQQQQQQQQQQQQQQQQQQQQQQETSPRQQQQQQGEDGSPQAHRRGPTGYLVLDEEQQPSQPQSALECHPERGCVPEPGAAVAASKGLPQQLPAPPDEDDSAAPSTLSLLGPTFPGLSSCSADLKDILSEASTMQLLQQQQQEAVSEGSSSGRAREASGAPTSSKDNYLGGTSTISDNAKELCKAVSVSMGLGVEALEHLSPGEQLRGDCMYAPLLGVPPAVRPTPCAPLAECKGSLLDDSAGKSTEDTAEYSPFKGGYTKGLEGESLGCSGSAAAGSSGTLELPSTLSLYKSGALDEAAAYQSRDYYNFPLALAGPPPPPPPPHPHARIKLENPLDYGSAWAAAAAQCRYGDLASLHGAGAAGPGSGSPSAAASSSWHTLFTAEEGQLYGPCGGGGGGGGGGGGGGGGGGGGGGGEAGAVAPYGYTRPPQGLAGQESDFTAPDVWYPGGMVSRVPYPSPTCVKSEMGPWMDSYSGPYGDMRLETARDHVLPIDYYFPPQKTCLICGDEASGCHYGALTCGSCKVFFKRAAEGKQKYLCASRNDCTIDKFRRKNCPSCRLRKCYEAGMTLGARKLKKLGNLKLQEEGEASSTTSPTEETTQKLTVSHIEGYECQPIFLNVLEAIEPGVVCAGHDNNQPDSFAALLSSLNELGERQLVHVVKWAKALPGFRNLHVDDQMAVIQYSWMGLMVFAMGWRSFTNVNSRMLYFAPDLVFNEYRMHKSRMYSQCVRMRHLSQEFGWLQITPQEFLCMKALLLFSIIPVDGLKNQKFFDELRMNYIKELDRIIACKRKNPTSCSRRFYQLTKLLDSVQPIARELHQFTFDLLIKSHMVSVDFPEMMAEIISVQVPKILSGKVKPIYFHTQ
Peroxisome proliferator-activated receptor gamma (Homo sapiens), sequence (P37231 whole entry, looked up): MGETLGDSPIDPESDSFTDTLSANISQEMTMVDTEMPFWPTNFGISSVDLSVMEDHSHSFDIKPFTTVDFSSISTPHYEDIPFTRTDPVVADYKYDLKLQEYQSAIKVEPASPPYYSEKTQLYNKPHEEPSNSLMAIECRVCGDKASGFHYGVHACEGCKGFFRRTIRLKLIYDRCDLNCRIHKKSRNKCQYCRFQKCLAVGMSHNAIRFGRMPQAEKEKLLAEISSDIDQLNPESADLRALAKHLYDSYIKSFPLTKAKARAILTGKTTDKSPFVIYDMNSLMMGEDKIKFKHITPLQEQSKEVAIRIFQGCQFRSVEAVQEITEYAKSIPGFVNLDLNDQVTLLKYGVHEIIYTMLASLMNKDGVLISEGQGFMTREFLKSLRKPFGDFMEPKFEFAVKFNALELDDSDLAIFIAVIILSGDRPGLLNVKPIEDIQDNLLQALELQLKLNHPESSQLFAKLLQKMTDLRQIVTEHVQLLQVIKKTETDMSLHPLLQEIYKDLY
Glucocorticoid receptor (Homo sapiens), sequence (P04150 whole entry, looked up): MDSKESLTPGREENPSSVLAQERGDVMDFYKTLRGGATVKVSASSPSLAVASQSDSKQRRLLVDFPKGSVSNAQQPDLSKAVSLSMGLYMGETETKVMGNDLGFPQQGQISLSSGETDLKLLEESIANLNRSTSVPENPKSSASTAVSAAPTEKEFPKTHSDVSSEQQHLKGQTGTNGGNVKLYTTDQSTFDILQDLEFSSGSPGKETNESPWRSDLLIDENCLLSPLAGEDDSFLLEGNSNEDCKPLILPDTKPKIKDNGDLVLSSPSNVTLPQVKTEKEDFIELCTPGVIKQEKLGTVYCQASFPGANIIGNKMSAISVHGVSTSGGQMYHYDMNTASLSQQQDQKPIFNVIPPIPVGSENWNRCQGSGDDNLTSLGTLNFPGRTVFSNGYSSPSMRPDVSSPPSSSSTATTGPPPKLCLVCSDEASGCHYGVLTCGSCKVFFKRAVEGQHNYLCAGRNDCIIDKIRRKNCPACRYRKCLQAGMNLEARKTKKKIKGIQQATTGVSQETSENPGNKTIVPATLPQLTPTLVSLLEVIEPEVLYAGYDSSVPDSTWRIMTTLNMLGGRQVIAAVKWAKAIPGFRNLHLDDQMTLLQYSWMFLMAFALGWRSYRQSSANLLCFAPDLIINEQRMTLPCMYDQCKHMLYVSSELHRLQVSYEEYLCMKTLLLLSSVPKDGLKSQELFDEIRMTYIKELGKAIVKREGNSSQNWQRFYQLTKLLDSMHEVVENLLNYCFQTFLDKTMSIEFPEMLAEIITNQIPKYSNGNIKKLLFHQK
Bile acid receptor (Homo sapiens), sequence (Q96RI1 whole entry, looked up): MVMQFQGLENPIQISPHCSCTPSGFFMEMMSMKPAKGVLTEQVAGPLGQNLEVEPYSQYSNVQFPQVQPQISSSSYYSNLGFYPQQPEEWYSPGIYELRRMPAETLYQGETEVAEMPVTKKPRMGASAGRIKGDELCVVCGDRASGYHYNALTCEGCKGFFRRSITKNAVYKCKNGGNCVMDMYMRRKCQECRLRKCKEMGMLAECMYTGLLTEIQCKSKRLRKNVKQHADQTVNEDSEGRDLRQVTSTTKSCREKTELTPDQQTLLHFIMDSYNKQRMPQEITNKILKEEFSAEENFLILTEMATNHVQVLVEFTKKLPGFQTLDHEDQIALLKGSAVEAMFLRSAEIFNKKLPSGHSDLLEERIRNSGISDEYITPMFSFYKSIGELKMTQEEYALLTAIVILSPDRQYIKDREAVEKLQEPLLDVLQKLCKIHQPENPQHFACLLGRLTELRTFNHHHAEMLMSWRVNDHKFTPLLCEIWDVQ
Peroxisome proliferator-activated receptor delta (Homo sapiens), sequence (Q03181 whole entry, looked up): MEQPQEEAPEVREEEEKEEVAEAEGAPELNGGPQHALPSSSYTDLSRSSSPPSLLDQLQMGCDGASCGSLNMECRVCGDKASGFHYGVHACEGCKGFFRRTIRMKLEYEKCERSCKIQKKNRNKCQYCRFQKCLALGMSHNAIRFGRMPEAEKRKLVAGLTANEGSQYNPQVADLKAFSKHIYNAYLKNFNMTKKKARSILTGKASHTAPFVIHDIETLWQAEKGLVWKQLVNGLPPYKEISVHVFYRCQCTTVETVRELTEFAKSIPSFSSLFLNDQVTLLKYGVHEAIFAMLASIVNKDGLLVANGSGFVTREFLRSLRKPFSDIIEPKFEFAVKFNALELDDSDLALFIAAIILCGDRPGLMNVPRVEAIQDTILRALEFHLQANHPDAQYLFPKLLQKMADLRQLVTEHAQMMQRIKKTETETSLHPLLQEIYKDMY

CCCCCC1CCC(=O)O1 (stereo not given)
inactive: Potency [1] | activation [2] -5.15% | Potency [3] | Potency [4] | activation [5] 0.985%

CC1(C)C(=O)N(Cl)C(=O)N1Cl
inactive: Potency [3] | outcome [6] | Potency [7] | Potency [8] | activation [5] -0.829%

CCC(=O)OCCc1ccccc1
inactive: Potency [1] | activation [2] -12.1% | Potency [3] | Potency [4] | outcome [6] | Potency [8] | activation [5] -3.48%

O=[N+]([O-])c1ccc2c(c1)Cc1ccccc1-2
inactive: activation [2] -0.149% | Potency [3] | Potency [4] | Potency [7] | activation [5] 4.31%

C[Si]1(C)O[Si](C)(C)O[Si](C)(C)O[Si](C)(C)O[Si](C)(C)O1
inactive: activation [2] 5.87% | Potency [3] | Potency [4] | outcome [6] | Potency [7] | Potency [8]

C/C=C/C=C/CCCCCCCO
inactive: Potency [1] | activation [2] -6.08% | Potency [3] | Potency [4] | Potency [7] | Potency [8] | activation [5] 7.24%

CCCCOC(=O)/C=C\C(=O)OCCCC
inactive: activation [2] -13.3% | Potency [3] | activation [5] 5.06%

CC(C)O.CC(C)O.CC(C)O.CC(C)O.[Ti]
inactive: Potency [1] | Potency [4] | outcome [6] | Potency [7] | Potency [8]

Nc1nc(N)nc(-c2ccccc2)n1
inactive: activation [2] -8.55% | Potency [3] | Potency [4] | outcome [6] | Potency [8]

CCCCCCCCCCO
inactive: Potency [1] | activation [2] -0.536% and 2.82% | Potency [3] | outcome [6] | Potency [7] | Potency [8] | activation [5] 1.66% and 2.49%

c1ccc(-c2ccc(-c3ccccc3)cc2)cc1
inactive: activation [2] -0.857% | Potency [3] | Potency [4] | outcome [6] | Potency [7]

CCCCCCCCCCCC(=O)N(C)CC(=O)O
inactive: activation [2] -0.898%

CC/C=C\CCOC(=O)c1ccccc1O
inactive: activation [2] -3.47% | Potency [3] | Potency [4] | outcome [6] | Potency [7] | Potency [8]

C/C(=C\C(C)CC(C)CC(C)C)C1CC(=O)OC1=O (stereo not given)
inactive: activation [2] -4.02% | outcome [6] | activation [5] -3.07%

CCCCOCCOCCOC(=O)CCCCC(=O)OCCOCCOCCCC
inactive: Potency [1] | activation [2] -7.36% | Potency [3] | Potency [4] | outcome [6] | Potency [7]

CC(=O)/C=C/C1C(C)=CCCC1(C)C (stereo not given)
inactive: Potency [1] | outcome [6] | Potency [7] | Potency [8] | activation [5] -1.49%

C=C(C)C(=O)OCCOC(=O)C(=C)C
inactive: outcome [9] | activation [2] -0.861% | Potency [3] | Potency [4] | outcome [6] | Potency [8] | activation [5] -1.01%

CCCCN(CCCC)CCCC
inactive: Potency [1] | activation [2] 8.81% | Potency [3] | Potency [8] | activation [5] -3.01%

CCCCNS(=O)(=O)c1ccccc1
inactive: activation [2] -1.82% | Potency [3] | outcome [6] | Potency [7] | activation [5] 0.183%

OCC(CO)(CO)COCC(CO)(CO)CO
inactive: Potency [1] | outcome [6] | Potency [7] | Potency [8] | activation [5] -2.73%

NNS(=O)(=O)c1ccc(Oc2ccc(S(=O)(=O)NN)cc2)cc1
inactive: Potency [1] | Potency [4] | outcome [6] | activation [5] -0.745%

Cn1c(=O)[nH]c(=O)n(C2CCCCC2)c1=O
inactive: outcome [9] | Potency [1] | activation [2] 12.5% | Potency [3] | activation [5] -1.53%

C[N+](C)(C)CC(O)CCl (stereo not given)
inactive: activation [2] -7.46% | Potency [3] | Potency [4] | outcome [6] | Potency [7] | activation [5] 0.454%

Cc1cc(C)c(N)c(Cl)c1
inactive: activation [2] 5.1% | Potency [3] | Potency [4] | Potency [8] | activation [5] -7.91%

CCC(C)(C)C1CCC(O)CC1 (stereo not given)
inactive: Potency [4] | outcome [6] | Potency [7] | Potency [8]

O=C(O)CCCCCCCCCCC(=O)O
inactive: Potency [1] | activation [2] -1.99% | Potency [3] | Potency [4] | Potency [8]

COC(=O)c1ccccc1C(=O)O
inactive: activation [2] -3.15% | Potency [3] | Potency [4] | outcome [6] | Potency [7] | Potency [8] | activation [5] -3.42%

COc1ccccc1NC(=O)CC(C)=O
inactive: Potency [4] | Potency [8] | activation [5] -7.86%

O=[N+]([O-])C(CO)(CO)CO
inactive: Potency [4] | outcome [6] | Potency [7] | activation [5] 7.94%

CCOC(=O)COc1cc(-n2ncc(C(F)(F)F)c(C)c2=O)c(F)cc1Cl
inactive: activation [10] -1.68% | activation [2] 13.3% | Potency [4] | outcome [6] | activation [5] 2.36%

CCOC(=O)CCCCCCCCC(=O)OCC
inactive: outcome [6] | Potency [7] | Potency [8] | activation [5] -5.93%
